Compounds with a hit are over-represented: about 6.7% of the library has one in this group of screens.
PINK1 expr mod: PINK1 expression modulation. Potency, µM (series often up to 76.6 µM), for the others: at the top dose activation (PINK1 increase), actives largely listed as activators. PINK1 immunofluorescence, high-content cytometry, 24 h. actives 0.2% (n = 410,000); active = well fitted activation curve with a large enough effect; inconclusive = small, poorly fitted or top-dose-only effect; cell line not stated here; also: % of control where 0% means no effect; nearly all actives have a fitted effect of over 65% in size
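Compound titrations (5 concentrations, 24 h) on a stable cell line; DMSO and CCCP controls. Endpoint: fixed-cell PINK1 immunofluorescence with mitochondrial, cell and nuclear markers, scanned by microplate cytometer.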
KB-V1 cytotox: kills drug-selected multidrug resistant KB-V1 cells; KB-V1 MDR cells viability, CellTiter-Glo, 72 h; Potency, µM (doses to about 46.1 µM), actives largely listed as cytotoxic; actives 3.4% (n = 400,000); also: % is scaled to controls: 0 for no effect and ±100 for the full control effect; nearly all actives have a fitted effect of over 60% in size
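Cytotoxicity toward P-gp-expressing KB-V1 cells was determined as loss of CellTiter-Glo luminescence after 72 h at 37 degrees C. Compounds were tested in quantitative HTS format across a concentration range, with curves fitted to normalized data.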
KB-3-1 tox: KB-3-1 parental cell cytotoxicity | KB-3-1 viability, CellTiter-Glo ATP luminescence, 72 h | Potency, µM (highest dose often 46.1 µM), usual class: cytotoxic | actives 1.4% (n = 400,000) | AID 1347075; also: % is scaled to controls: 0 for no effect and ±100 for the full control effect; nearly all actives have a fitted effect of over 60% in size
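Cells are dispensed, compounds pinned in, plates held at 37 °C for 72 h, then CellTiter-Glo is added and luminescence read after 10 minutes. Cell line: parental KB-3-1 in phenol-red-free DMEM, 10% FBS.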
SW480 rereplic: inducers of DNA re-replication in SW480 colon cancer cells. SW480 DNA re-replication, Hoechst DNA content imaging, 48 h. Potency, µM (doses to about 46.1 µM), inactives show at the highest dose re-replication activation, actives largely listed as activators. actives 1.8% (n = 340,000). AID 624297; also: % of control where 0% means no effect; nearly all actives have a fitted effect of over 55% in size
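Image-based DNA-content assay: after two days of treatment, nuclei were labelled with the DNA dye Hoechst and imaged, and hits were compounds raising the count of nuclei showing high fluorescence intensity.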
MCF10A rereplic: inducers of DNA re-replication in MCF 10A breast cells; MCF 10A DNA re-replication, Hoechst nuclear intensity, 48 h; actives 2.9% (n = 350,000); Potency, µM (highest dose often 46.1 µM), for the others: at the top dose activity, positive = re-replication, most hits filed as activators; also: % of control where 0% means no effect; nearly all actives have a fitted effect of over 50% in size
* = called active by the depositor; i = inactive; u = inconclusive; x = not tested or not shown; [ ] = remark or other dose. Unless noted, calls follow the shape of the dose curve; as a rule, active = well fitted curve in the direction sought with a large enough effect; inconclusive = small, poorly fitted or top-dose-only effect, or another doubt; inactive = no such curve, though single readings can be large; an effect the other way counts as inactive or inconclusive. Potency is read from the fitted curve at half-maximal effect.

SMILES	PINK1 expr mod	KB-V1 cytotox	KB-3-1 tox	SW480 rereplic	MCF10A rereplic
O=C(CN1C2=NCCCN2c2ccccc21)c1ccc(Cl)cc1Cl	0.4%	13µM*	u	30.2%	11.0%
CCn1c(=NC(=O)c2ccc(S(=O)(=O)N3CCCCC3)cc2)sc2cccc(OC)c21	-0.1%	i	i	x	x
CCOCCn1c(COc2ccc(C)cc2)nc2ccccc21	9.4%	16.4µM*	u	104.3%	18.9%
COC(=O)c1ccc(CN2CCOc3ccc(C(O)c4cccnc4)cc3C2)cc1 (configuration not stated)	-1.0%	x	x	x	x
CN(CC(=O)Nc1ccc(Cl)c(C(F)(F)F)c1)C(=O)c1ccc(OCC2CCCO2)cc1 (configuration not stated)	u	7.31µM*	u	11.5%	13.6%
O=C(CSc1nc2ccsc2c(=O)n1-c1ccc(Br)cc1)NCc1ccc(Cl)cc1	-4.9%	i	i	x	x
COc1ccc(O)c(C(=O)CC(=O)c2ccncc2)c1	-2.3%	9.2µM*	i	-18.6%	-8.1%
CCN(CC)c1ncnc2c1ncn2[C@H]1CN(C2CCCC2)C[C@@H](CO)O1	0.0%	i	i	x	x
Cc1cccnc1NC(=O)c1c(O)c2ccccc2n(C)c1=O	1.7%	7.31µM*	i	13.0%	u
Cc1ccc(SCCNC(=O)c2ccc(C)c(S(=O)(=O)Nc3cccc(C)c3)c2)cc1	x	u	i	1.3%	12.9%
CCOC(=O)CSc1nc(N)c(C#N)c(-c2cccs2)c1C#N	3.0%	i	i	2.2%	-3.2%
CCOC(=O)c1ccc(S(=O)(=O)Nc2ccc3cn[nH]c3c2)cc1	-0.5%	18.4µM*	u	1.3%	4.8%
CC(C)N1CCC(N2CCN(C3CCCC3)CC2CCO)CC1 (configuration not stated)	-0.3%	i	i	-2.2%	0.6%
COC(=O)c1ccc(C(=O)NC2CCCc3c2cnn3-c2cc(F)cc(F)c2)nc1 (configuration not stated)	5.2%	10.3µM*	u	6.51µM*	2.91µM*
CCN(CC)CCCNc1nc2cc(OC)c(OC)cc2c2nc(-c3cccnc3)nn12	5.5%	u	i	u	u
COc1ccc(-c2nc(-n3c(C)c(C(C)=O)c(C(C)=O)c3C)sc2C)cc1OC	-2.4%[38.3 µM]	14.6µM*	i	-7.1%	u
COc1ccc(N/N=C(/C(C)=O)N2CCCc3ccccc32)cc1	5.3%	i	20.6µM*	-10.2%	16.4%
CCOC(=O)c1cc([N+](=O)[O-])cc([N+](=O)[O-])c1Sc1ncnc2nc[nH]c12	-3.9%	u	u	11.6µM*	u
Cc1ccc(C(=O)NNc2cc(N3CCCC3)nc(N3CCCC3)n2)cc1	-0.1%	1.46µM*	i	10.0%	18.9%
O=C(NC(Cc1c[nH]c2ccccc12)C(=O)Nc1ccc(F)c([N+](=O)[O-])c1)c1cccs1 (configuration not stated)	-3.3%	6.51µM*	u	u	u
CCOC(=O)c1c(NC(=O)CSc2nnc(C)s2)sc2c1CCC(CC)C2 (configuration not stated)	3.6%	5.8µM*	i	u	12.0%
CCN1CCN(c2ccc(NC(=O)c3cc(S(=O)(=O)N4CCCC4)ccc3Cl)cc2)CC1	0.9%	i	i	-20.2%	5.6%
CCN(Cc1cc(=O)oc2cc(C)ccc12)c1ccccc1	2.5%	i	i	-15.1%	11.7%
NNC(=O)c1cc2cc3ccccc3nc2s1	7.8%	i	i	5.7%	11.6µM*
O=C(CNC(=O)c1ccccc1F)N/N=C/c1cc(Br)ccc1OC(=O)/C=C/c1ccco1	1.0%	16.4µM*	u	6.51µM*	u
SMILES	PINK1 expr mod	KB-V1 cytotox	KB-3-1 tox	SW480 rereplic	MCF10A rereplic
COc1ccc(/C=C2\CCCCC2=O)cc1	2.0%	i	i	-9.2%	-0.7%
Cc1c(C(=O)N2CC(C)OC(C)C2)[nH]c2ccc(Br)cc12 (configuration not stated)	-0.6%	i	i	-117.9%	7.7%
COc1ccccc1NS(=O)(=O)c1cccc(C(=O)N2CCCC2)c1	-0.3%	u	i	-3.4%	-11.4%
COC(C(=O)Nc1ccc(S(=O)(=O)Nc2cccc3ccccc23)cc1)c1ccccc1 (configuration not stated)	-2.0%	18.4µM*	i	x	u
CCOc1cc(C(=O)N2CCN(C/C=C/c3ccccc3)CC2)cc(OCC)c1OCC	0.3%[38.3 µM]	u	i	-5.9%	u
COc1ccc(CNC(=O)c2cc3c(=O)[nH]c4ccccc4c3n2C)c(OC)c1	1.9%	i	i	x	x
